# HepG2 viability = qHTS for Inhibitors of TGF-b: Cytotox Counterscreen; HepG2 CAGA-GFP viability, ATP luminescence, 18 h; Potency, µM (doses to about 46.1 µM), for inactives: at the highest dose activity change, negative = cytotoxicity, hits mostly cytotoxic; hit rate 0.76% among 410,000; AID 588856, 2011
#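 CellTiter-Glo luminescence gave cytotoxicity after 18 hours at 37 degrees C. The cells were HepG2 CAGA-GFP in 1% FBS DMEM, stimulated with 500 pg/mL TGF-beta after compound addition. %Activity was normalised to no-cell wells (complete cell-killing) and DMSO (no toxicity), and curves were fitted and classified.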
# TDP1 cell noCPT = qHTS for Inhibitors of human tyrosyl-DNA phosphodiesterase 1 (TDP1): qHTS in cells in absence of CPT | DT40 Tdp1-/- hTDP1 cells, no CPT, ATP luminescence, 48 h | Potency, µM (top dose mostly 46.2 µM), for the others: top-dose activity change, negative = growth inhibition, usual class: inhibitors | hit rate 15% among 420,000 | AID 686978, 2013; further: on the % scale 0 is the no-effect control and ±100 the full control effect; nearly all actives have a fitted effect of over 55% in size
#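 Stably hTDP1-transfected Tdp1-null chicken DT40 cells were treated with library compounds minus camptothecin and grown for at least 48 hr at 37 °C, after which cellular ATP was quantified by luminescence.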
# TGFb SMAD3 inh = qHTS for Inhibitors of TGF-b | HepG2 CAGA-GFP TGF-b/SMAD3 reporter, GFP fluorescence, 18 h; TGF-beta stimulated, 500 pg/mL final | Potency, µM (highest dose often 46.1 µM), for the others: top-dose activity, negative = inhibition, most hits filed as inhibitors | hit rate 1.2% among 410,000; further: on the % scale 0 is the no-effect control and ±100 the full control effect; nearly all actives have a fitted effect of over 65% in size
#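 HEPG2 CAGA-GFP, 1000 cells/well; 2 h settle, 37 C; cpd via pin tool; TGF-b 500 pg/mL final; 18 h, 37 C; GFP imaging ex488/em500-530; %Activity normalised to -TGF-b and +DMSO controls; CRC fit, curve class.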
# TDP1 cell CPT = qHTS for Inhibitors of human tyrosyl-DNA phosphodiesterase 1 (TDP1): qHTS in cells in presence of CPT | hit rate 12% among 420,000 | Potency, µM (series often up to 46.2 µM), inactives show at the highest dose activity change, negative = growth inhibition, actives largely listed as inhibitors | chicken DT40 Tdp1-/-;hTDP1 cells + 20 nM CPT, ATP luminescence, 48 h | AID 686979, 2013; further: on the % scale 0 is the no-effect control and ±100 the full control effect; nearly all actives have a fitted effect of over 55% in size
#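 Chicken DT40 Tdp1-/- cells complemented with human TDP1, 400 cells/well, exposed to compounds plus 20 nM camptothecin for at least 48 h at 37 C; viability read as ATP content by CellTiter-Glo luminescence.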
# HT1080 IDH1KD tx = qHTS for induction of synthetic lethality in tumor cells producing 2HG: qHTS for the HT-1080-IDH1KD cell line | HT-1080 IDH1 knockdown viability, ATP luminescence, 48 h | AID 686971, 2013 | hit rate 2% among 360,000 | Potency, µM (doses to about 46.1 µM), for the others: at the highest dose activity, negative = toxicity, most hits filed as cytotoxic;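 further: 0% = DMSO wells and -100% = cell-free medium wells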
#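 Assay cells: HT-1080 with IDH1 knockdown, 750 per well, RPMI/5% FBS. Exposure: 48 h at 37 °C following 2 h pre-incubation. Read: CellTiter-Glo luminescence; fitted concentration-response, curve class assigned.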
# HT1080NT lethal = qHTS for induction of synthetic lethality in tumor cells producing 2HG: qHTS for the HT-1080-NT fibrosarcoma cell line | HT-1080-NT fibrosarcoma viability, CellTiter-Glo ATP luminescence, 48 h | hit rate 1.6% among 360,000 | AID 686970, 2013 | Potency, µM (top dose mostly 46.1 µM), inactives show at the highest dose activity, negative = less viability, most hits filed as cytotoxic;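 further: NT is the 2HG producing partner of a matched IDH1 knockdown line; 0% = DMSO-treated cells and -100% = media-only wells without cells; nearly all actives have a fitted effect of over 55% in size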
#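 HT-1080-NT; 750 cells/well; 5% FBS RPMI; 48 h compound, 37 degrees C; CellTiter-Glo luminescence; curve fitting and curve-class assignment.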
# The depositor's hits bear a star; ? = inconclusive; nt = no result shown; [ ] = remark or other dose. Hits are enriched below; roughly 17% of the tested compounds scored in any of these assays. The call rests on the fitted dose curve; in most records, active means well fitted curve in the direction sought with a large enough effect; inconclusive means small, poorly fitted or top-dose-only effect, or another doubt; inactive means no such curve, though single readings can be large; an effect the other way counts as inactive or inconclusive. Potency means the concentration at half of the fitted maximal effect.
SMILES,HepG2 viability,TDP1 cell noCPT,TGFb SMAD3 inh,TDP1 cell CPT,HT1080 IDH1KD tx,HT1080NT lethal
COc1cc(-c2cc(C(=O)Nc3ccc(S(N)(=O)=O)cc3)c3ccccc3n2)cc(OC)c1OC,-17%,3.7µM*,-3%,4.1µM*,-1%,-10%
CCOC(=O)c1c(NC(=O)Nc2cccc(Cl)c2)sc(C)c1C,0%,?,24%,-5%,14%,29%
O=C(Cc1ccc(Br)cc1)Nc1ncc([N+](=O)[O-])s1,-56%,13µM*,?,?,?,?
CC(C)(C)NC(=O)c1ccc(NC(=O)CSc2ccccc2)cc1,-1%,-20%,4%,-21%,-10%,-6%
C[C@H](CO)N1C[C@H](C)[C@@H](CN(C)S(C)(=O)=O)Oc2ccc(NC(=O)NC3CCCCC3)cc2C1=O,7%,7%,-12%,11%,9%,10%
COc1ccc(-c2cc3nc(C)c(CCC(=O)N4CCN(c5ccccc5)CC4)c(C)n3n2)c(OC)c1,1%,-4%,0%,19%,nt,nt
C#CCNC(=O)C[C@@H]1C[C@@]2(C(=O)OC)CC(C)(C)CC=C2N(CCCCCCCC)C1=O,nt,16µM*,nt,?,?,?
Cc1cccc(N2CCN(C3=NC(=O)C(Cc4ccccc4)S3)CC2)c1 (stereo not drawn),-4%,15µM*,-25%,?,2%,-2%
CC(O)CNCCNCc1c(OCc2ccccc2)ccc2ccccc12 (stereo not drawn),-93%,23µM*,11µM*,16µM*,11µM*,18µM*
NC(=O)[C@H]1CC2(CC(c3cccc(NC(=O)COc4ccc(Cl)cc4)c3)=NO2)CN1C(=O)c1ccccc1C(=O)c1ccccc1 (stereo partly drawn),-1%,18µM*,?,21µM*,-19%,-16%
CCOc1ccc(NC(=O)CSC2=Nc3ccccc3C3=NC(CC(=O)NCc4ccco4)C(=O)N23)cc1 (stereo not drawn),-22%,23µM*,34%,15µM*,nt,nt
Cc1ccc(CSCCC(=O)N2CCN(c3cc(C)ccc3C)CC2)cc1,-52%,13µM*,?,23µM*,nt,nt
CCOC(=O)c1scc(-c2ccccc2)c1S(=O)(=O)Nc1cc(OC)cc(OC)c1,-7%,?,?,?,nt,nt
CCN(CC)C(=O)C1=C(C)N(CCCN2CCCC2=O)C(=O)C(CC(=O)NCc2ccco2)C1 (stereo not drawn),-1%,-16%,12%,2%,8%,2%
COc1ccc(CCn2c(O)cc3nn(-c4nc5ccccc5s4)c(=O)c-3c2C)cc1,12%,16µM*,13%,-26%,-3%,-10%
O=C(NCc1cccc(Br)c1)C1CC2Cn3c(nc4ccccc43)C2N1Cc1ccccc1 (stereo not drawn),4%,18µM*,-19%,18µM*,-2%,15%
CC1CN(S(=O)(=O)c2cccc(C(=O)N=c3sccn3C)c2)CC(C)O1 (stereo not drawn),-7%,?,1%,18µM*,-3%,-12%
CCN(CC1CCCO1)C(=O)CCc1nnc(CCc2ccccc2)o1 (stereo not drawn),-46%,-7%,6%,-4%,10%,8%
Brc1ccc(-c2cc3c(N4CCN(c5ccccc5)CC4)nccn3n2)cc1,-33%,-6%,-6%,-6%,nt,nt
Clc1ccc2nc(-c3ccccc3)[nH]c2c1,nt,27µM*,nt,30µM*,nt,nt
